Results from PubChem BioAssay AID1362 (SRMLSC, 2008).
Out of some 190,000 compounds screened, about 4,000 (2.1%) were called active. No stated cut-off is given here; in the data, active means inhibition above about 58%; inactive means the rest, inconclusive results apart; tested in S. cerevisiae. The list comes from a sample in which actives are over-represented; it also holds similar structures and randomly drawn compounds.

Test: growth inhibition of WT strain, primary screen, mitochondrial fusion inhibitor project, WT and mutant strains, chemical genetic (AID 1362)
Details: mitochondrial fusion phenotypic screen, at 10 µM
[1] = WT strain, growth inhibition, stronger effect = higher value

Structure (SMILES)	inhibition [1]	inhibition (mutant strain inhibition) [%]
Cc1nc(N2CCN(c3ccccn3)CC2)c2c(C)c(C(=O)Nc3ccc(F)cc3)sc2n1	38.7% (inactive)	11.3
CC(C)NC(=S)NN=C1CCCCCCCCCCC1	69.5% (active)	53.1
S=c1[nH]nc(-c2ccccc2)n1/N=C/c1c[nH]c2ccccc12	1.16% (inactive)	0
CCCCc1nc(NCCN)c(C#N)c2c1CSC(C)(C)C2	85.3% (active)	31.7
Cc1ccc(C)c(-n2ccnc2SCC(N)=O)c1	5.62% (inactive)	13.6
COC(=O)C1=C(Nc2ccc(OC)cc2)C=C(C)C(C(=O)OC)C1c1ccc(C)cc1 (configuration not stated)	11.5% (inactive)	5.72
O=C(NNS(=O)(=O)c1ccc(F)cc1)c1cnccn1	-14.2% (inactive)	8.1
Cc1ccc(NC(=S)N/N=C2/CCCc3c(C)cc(C)cc32)cc1	23.1% (inactive)	23.1
COCCNc1nc(-n2nc(C)cc2C)nc2sc3c(c12)CCCC3	18.8% (inactive)	0
COc1ccc(C(=O)NCC(=O)N/N=C/c2ccc([N+](=O)[O-])s2)cc1OC	-4.24% (inactive)	-9.98
O=c1cc(CSc2ccc(Cl)cc2)nc(N2CCOCC2)[nH]1	10.4% (inactive)	-7.43
Cc1cccc(N2CCN(C(=O)c3ccccc3NC(=O)C3CCCCC3C(=O)O)CC2)c1 (configuration not stated)	-3.08% (inactive)	-3.64
CC(C)c1nc(CNC(=O)CC2C(=O)NCCN2Cc2ccoc2)cs1 (configuration not stated)	1.8% (inactive)	0.76
CC(=O)C1=C(O)C(=O)N(c2cccnc2)C1c1ccc([N+](=O)[O-])cc1 (configuration not stated)	2.65% (inactive)	-8.89
CCOC(=O)c1ccccc1NS(=O)(=O)c1ccc(OC)cc1	38% (inactive)	30.7
CCO[C@H]1OC(C(=O)N2CCCCCCC2)=C[C@@H](c2ccc(C(F)(F)F)cc2)[C@@H]1CCCO	-11% (inactive)	9.51
CN1CCNC(=O)C1CC(=O)NCCC1=CCCCC1 (configuration not stated)	13.1% (inactive)	9.2
COc1ccc(Cl)cc1N(CC(=O)N1CCCCC1)S(C)(=O)=O	11.8% (inactive)	0.08
COc1ccc(C2CC(=O)Nc3sc(=N)c4c(N)c(C#N)c(N)nc4c32)cc1OC (configuration not stated)	-16.8% (inactive)	-4.44

Structure (SMILES)	inhibition [1]	inhibition (mutant strain inhibition) [%]
COc1ccccc1N1CCN(/N=C\C(Br)=C\c2ccccc2)CC1	15.4% (inactive)	14.3
O=C(Nc1ccccc1Cl)c1ccc2nsnc2c1	-2.83% (inactive)	-10.8
CC(C)(C)NC(=O)CN1CCC(NC(=O)C23CC4CC(CC(C4)C2)C3)CC1	-5.35% (inactive)	-4.48
O=C(Oc1cccc(O)c1)C1CCCCC1	-7.96% (inactive)	7.95
Cc1ccnc(NC(=O)CCC(=O)N(CC(=O)NCc2ccccc2)Cc2ccco2)c1	-6.89% (inactive)	16.9
O=C(COC(=O)c1c2c(nc3ccccc13)/C(=C\c1cccs1)CCC2)Nc1ccccc1Cl	15.8% (inactive)	3.86
O=C(CO/N=C/c1ccc(OC(F)F)cc1)NCc1ccc(F)cc1	16.7% (inactive)	27
COc1c(F)c(F)c(C(=O)O)c(Nc2ccccc2C)c1F	74.2% (active)	15.4
CSC1=N/C(=C\C=C\c2cccs2)C(=O)S1	70.3% (active)	37.4
CCC(=O)Nc1cc(C(F)(F)F)ccc1N1CCCC1	-15.6% (inactive)	12.5
COc1ccc(CN2CC(C(=O)NCCN3CCN(c4ccccc4F)CC3)CC2=O)cc1 (configuration not stated)	5.07% (inactive)	14.3
CCC(C)c1ccc(NC(=S)NCc2ccccn2)cc1 (configuration not stated)	71% (active)	62.6
CCN(c1ccc2c(c1)OCO2)S(=O)(=O)c1cc(Br)cc2c1N(C(=O)C1CC1)CC2	82.3% (active)	13.7
COC(=O)C1=C(N)Oc2c(oc(CO)cc2=O)C1c1c(F)cccc1Cl (configuration not stated)	-8.54% (inactive)	-4.27
COc1ccccc1NC(=S)N1CCC(NC(=O)C23CC4CC(CC(C4)C2)C3)CC1	-5.17% (inactive)	19
NS(=O)(=O)c1ccc(N2C(=O)C3C4CC(C(Br)C4Br)C3C2=O)cc1 (configuration not stated)	-2.55% (inactive)	-12.2
Cc1cccc(C)c1NC(=O)C1(C)c2cccc[n+]2CC(=O)N1Cc1cccs1 (configuration not stated)	-7.87% (inactive)	0.75
COc1ccc(CN2CCNC(=O)C2CC(=O)N(C)Cc2ccccn2)cc1OC (configuration not stated)	-6.3% (inactive)	-4.12
Cc1ccc(CN(Cc2cccnc2)C(=S)Nc2cc(Cl)ccc2C)cc1	65.8% (active)	29.6

Structure (SMILES)	inhibition [1]	inhibition (mutant strain inhibition) [%]
CS(=O)(=O)N(CC(=O)N/N=C/c1ccccn1)c1ccc(Oc2ccccc2)cc1	13% (inactive)	10.6
Cc1noc(COc2ccccc2OCc2onc(C)c2Cl)c1Cl	64% (active)	31.8
Cc1cc(Nc2ccccc2)n(C(=O)c2ccc(N)cc2)n1	-10.2% (inactive)	32.9
Clc1cccc(N=C2NN=C(c3ccc4c(c3)OCCO4)CS2)c1	67.3% (active)	17
CC12CCC(C(=O)N(c3cccc(Cl)c3)C1=O)C2(C)C (configuration not stated)	15.3% (inactive)	1.52
O=c1cc(N2CCCCC2)c(-c2ccccc2)nn1Cc1cccc(F)c1	87.9% (active)	46.3
CO/N=C/c1ccc(N2CCN(C(=O)c3cccc(Cl)c3)CC2)c([N+](=O)[O-])c1	36.5% (inactive)	22.2
O=C(COC(=O)CNS(=O)(=O)c1ccccc1)NC12CC3CC(CC(C3)C1)C2	4.93% (inactive)	-2.93
O=[N+]([O-])c1ccccc1N/N=C1\CCc2ccccc21	-0.84% (inactive)	3.81
Cc1cccc(NC(=S)NCCN(C2CCCCC2)C2CCCC2)c1	6.36% (inactive)	-17.7
Cc1ccc(C2=Nc3c(ccc4ccccc34)C(c3ccncc3)=NN2)cc1	67.9% (active)	45.6
O=C(Nc1ccc(NC(=O)c2ccco2)c(Cl)c1)c1cccc([N+](=O)[O-])c1	2.21% (inactive)	16.7
CCNC(=S)NNC(=O)c1ccc2ncccc2c1	-18.5% (inactive)	-0.98
Cc1nn(CC(=O)NCc2ccccn2)c(C)c1[N+](=O)[O-]	-4.5% (inactive)	4.36
COCCN(C(=O)c1ccco1)c1nnc(-c2ccc(OC)cc2)s1	-4.3% (inactive)	-8.85
CC(=O)OC(COc1ccc(F)cc1)Cn1cnc2ccccc21 (configuration not stated)	-0.37% (inactive)	4.78
COc1cccc(/C=N/NC(=O)c2cccc([N+](=O)[O-])c2)c1OS(=O)(=O)c1ccc(C)cc1	-5.41% (inactive)	-3.16
NC(=O)c1ccccc1N(Cc1ccccc1)S(=O)(=O)c1ccccc1	-1.27% (inactive)	17.1
